# Screening results as filed in PubChem.
# In the library only some 2.6% were active in any assay of this set; here they are far more common.
# Gli-Sufu antag: blocks Gli-Sufu signaling in a luciferase reporter | Sufu-KO-LIGHT fibroblasts, Gli luciferase reporter luminescence | inhibition, % at 5 µM | actives 0.74% (n = 340,000);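 active = inhibition above about 55%, limit read from the data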;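 also: 0% = DMSO-treated cells and 100% = wells with medium but no cells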
# Cardio protect: modulators protecting cardiomyocytes from myocardial damage; H9c2 cardiomyocytes, H2O2 injury protection, ATPLite, 2 h; protection from H2O2 cell death, % at 20 µM; actives 0.63% (n = 360,000); AID 588492;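 active = compounds giving at least 50% protection of heart cells from peroxide-induced death in the single-dose screen, raw or plate-pattern-corrected value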;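 also: 0% = DMSO wells with peroxide and 100% = DMSO wells without peroxide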
# COUP-TFII inh: inhibitors of human COUP-TFII (NR2F2). HEK293T NGFI-A luciferase reporter, luminescence. inhibition, % at 8.6 µM. actives 0.7% (n = 370,000). AID 686940;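 active = inhibition above a per-plate cutoff, mean inhibition of test wells between control levels plus 3 SD, cut at about 38% in these data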;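 also: cells cotransfected with COUP-TFII expression vector driving the NGFI-A reporter; 0% = median of COUP-TF2 test wells and 100% = reporter-only cells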
# Target sequence (P24468 whole entry, looked up): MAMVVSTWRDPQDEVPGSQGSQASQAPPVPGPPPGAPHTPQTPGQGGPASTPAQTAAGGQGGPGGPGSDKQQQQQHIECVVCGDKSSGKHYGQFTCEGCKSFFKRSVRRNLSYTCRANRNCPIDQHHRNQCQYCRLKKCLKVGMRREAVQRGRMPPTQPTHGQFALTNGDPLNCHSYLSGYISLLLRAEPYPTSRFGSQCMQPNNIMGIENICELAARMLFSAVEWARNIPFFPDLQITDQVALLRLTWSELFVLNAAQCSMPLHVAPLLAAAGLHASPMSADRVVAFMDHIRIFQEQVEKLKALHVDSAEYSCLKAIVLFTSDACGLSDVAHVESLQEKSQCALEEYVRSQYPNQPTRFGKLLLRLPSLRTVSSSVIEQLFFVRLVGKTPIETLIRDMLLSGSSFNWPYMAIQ
# H9c2 TAG inh: triacylglycerol accumulation inhibition; H9c2 cells, Nile Red lipid (TAG) fluorescence; cells loaded with 200 µM oleic acid; inhibition, % at 12.5 µM; actives 0.66% (n = 230,000); AID 651582;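 active = pattern-corrected inhibition of lipid staining of at least 50% with the nuclear-stain viability signal not falling by more than 50%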;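 also: 0% = DMSO wells and 100% = triacsin C control wells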
# 697 NFkB inh: inhibitors of the PMA/ionomycin-induced NF-kB reporter in 697 B cells | inhibition, % at 4 µM | actives 0.33% (n = 330,000) | AID 435022 | 697 B-cell NF-kB luciferase reporter, 16 h; in the data active = inhibition above about 35%
# Jurkat NFkB inh: lowers PMA/ionomycin-induced NF-kB signal in Jurkat cells; PMA/ionomycin-induced NF-kB luciferase reporter, luminescence; inhibition, % at 4 µM; actives 0.53% (n = 330,000); AID 435003; in the data active = inhibition above about 50%
# Jurkat NFkB conf: inhibitors of the PMA/ionomycin-induced NF-kB reporter in Jurkat cells, retest; shares compounds with Jurkat NFkB inh; Jurkat NF-kB luciferase, 16 h; inhibition, % at 4 µM; actives 27% (n = 2,700); AID 435020;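 active = inhibition reaching about 45% at 4 µM in either replicate, limit read from the data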;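 also: plate controls were PMA/ionomycin stimulated DMSO wells for no effect and unstimulated DMSO wells for full effect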
# 697 NFkB conf: lowers PMA/ionomycin-induced NF-kB signal in 697 B cells | shares compounds with 697 NFkB inh | 697 B-cell NF-kB luciferase, 16 h | inhibition, % at 4 µM | actives 35% (n = 2,000) | AID 449746; in the data active = inhibition mostly above about 28%, no sharp cut-off; inactive = mostly below about 22%
# VP16 Luc counter: inhibits VP16 reporter, flagging COUP-TFII antagonist hits | shares compounds with COUP-TFII inh | inhibition, % at 8.5 µM | actives 25% (n = 2,500) | HEK293 Gal4-VP16 luciferase reporter, luminescence; in the data active = inhibition above about 13%
# NR2F2 inh conf: confirmation of human COUP-TFII (NR2F2) inhibitors; shares compounds with COUP-TFII inh; HEK293 NGFI-A luciferase reporter, luminescence; inhibition, % at 8.5 µM; actives 45% (n = 2,500);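 active = mean inhibition over three repeats above a set limit taken from the earlier primary screen, cut at about 38% in these data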;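 also: 100% = cells given the luciferase reporter alone without the COUP-TF2 vector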
# An asterisk follows results filed as active; i = inactive; . = no result given.
SMILES,Gli-Sufu antag,Cardio protect,COUP-TFII inh,H9c2 TAG inh,697 NFkB inh,Jurkat NFkB inh,697 NFkB conf,others
Cc1cccc(-c2cccc3c4c([nH]c23)[C@@H]2C[C@H](N(C)C(=O)Nc3ccccc3)[C@H]([C@H](C)O)CN2CC4)c1,.,.,-9,.,.,.,.,
CCOc1ccc2nc(NC(=O)c3ccccn3)sc2c1,-5,-15,6,51*,-459,-68,-257,
CCOC(=O)C1=C(NC(=S)NC(=O)c2ccccc2)c2ccccc2CC1C(C)C (stereo not drawn),0,4,-31,-17,i,-29,i,
CN(C)c1ccc(N=Nc2ccc(S(N)(=O)=O)cc2)cc1,-93,-3,-47,.,-156,-154,.,Jurkat NFkB conf=-79
COc1ccc(C(=O)N=c2sc3c(C)ccc(OC)c3n2C)cc1,-107,-14,-58,8,-299,-30,-337,
COc1ccc2nc3ccccc3nc2c1N,-12,27,-13,5,-19,-8,.,
CC(=O)Nc1cc2nn(-c3ccccc3)nc2cc1Cl,-89,-15,-49,-7,-349,-189,-206,Jurkat NFkB conf=-80
Cc1cccc(C(=O)Nc2sc3c(c2C#N)CCCCC3)c1,3,-26,-24,3,-195,-169,.,Jurkat NFkB conf=-126
O=C(NN1C(=O)/C(=C/c2cccnc2)SC1=S)C(c1ccccc1)c1ccccc1,-3,22,12,.,11,-5,.,
Cc1cnc(NC(=O)c2ccc3c(c2)OCCO3)s1,10,-28,46*,39,-30,70*,.,Jurkat NFkB conf=77*;VP16 Luc counter=-5;NR2F2 inh conf=20
COc1ccc(-c2noc(C3CCCN(C(=O)Nc4cc(C)cc(C)c4)C3)n2)cc1 (stereo not drawn),.,.,-12,.,.,.,.,
CCN(CC)S(=O)(=O)c1ccc(NC(=O)c2ccc(CN3CCOCC3)cc2)cc1,10,-13,71*,.,5,58*,.,Jurkat NFkB conf=58*;VP16 Luc counter=8;NR2F2 inh conf=64*
COc1ccc(OC)c(/C=N/NC(=O)c2cc3c(OC)cccc3[nH]2)c1,4,29,2,15,0,-16,.,
CC[n+]1c(C=C2C=C(C)OC(C)=C2)sc2ccccc21,85*,-15,77*,-28,53*,87*,69*,Jurkat NFkB conf=75*;VP16 Luc counter=12;NR2F2 inh conf=64*
N=c1cc(C2(O)CCCCC2)n2c(nc3ccccc32)s1,-106,-21,-56,.,-284,-161,-214,Jurkat NFkB conf=-89
CCN1/C(=C/c2ccc3cc(C)ccc3[n+]2CC)Sc2cc(C)c(C)cc21,91*,-20,78*,-99,65*,93*,80*,Jurkat NFkB conf=74*;VP16 Luc counter=8;NR2F2 inh conf=64*
CC(=O)/C(C#N)=C1\NC(=O)C(Cc2ccccc2)S1 (stereo not drawn),22,5,-73,14,i,-3,i,
COc1ccc(-c2nc(-c3ccccn3)no2)cc1,69*,-12,83*,-7,48*,77*,39*,Jurkat NFkB conf=86*;VP16 Luc counter=60*;NR2F2 inh conf=81*
O=C(/C=C/Nc1ccccc1)c1ccccc1,-105,-30,-20,.,-261,-191,-185,Jurkat NFkB conf=-59
Cc1ccc(NC(=O)c2ccc3c(c2)OCCO3)cc1,4,-32,-14,-8,-252,-139,-211,
N/C(=N\OC(=O)c1ccc(Cl)cc1Cl)c1ccc(Cl)cc1,1,-29,6,-10,-260,-93,-177,
COc1cc(NC(C)CCCN)c2ncccc2c1 (stereo not drawn),19,-39,24,15,44*,65*,38*,Jurkat NFkB conf=36
Cc1ccc(NS(=O)(=O)c2ccc(C(=O)NC3CCN(Cc4ccccc4)CC3)cc2)cc1,15,-15,64*,8,15,57*,.,Jurkat NFkB conf=59*;VP16 Luc counter=1;NR2F2 inh conf=49*
COC(=O)CSc1nc(-c2cccs2)ccc1C#N,1,0,-78,.,-85,-153,.,Jurkat NFkB conf=-97
O=C(Nc1ccc2sccc2c1)c1ccc(Cl)s1,-132,-6,-33,-19,-323,-224,-306,Jurkat NFkB conf=-144
SMILES,Gli-Sufu antag,Cardio protect,COUP-TFII inh,H9c2 TAG inh,697 NFkB inh,Jurkat NFkB inh,697 NFkB conf,others
O=C(Nc1nc2c(F)cc(F)cc2s1)c1ccccn1,-66,-8,-13,46,i,-32,-318,
COc1cc(/C=N/NC(=O)C2CC(=O)N(c3ccc(C)cc3)C2)cc(OC)c1OC (stereo not drawn),-5,-1,5,.,35,12,21,
CCOC(=O)CC[C@@H]1CC[C@]2(CCCN(Cc3nccs3)C2)O1,.,.,-4,.,.,.,.,
C#CC(=O)N(c1ccc(OC)cc1OC)C(C(=O)NC1CCCC1)c1cccs1 (stereo not drawn),57*,-18,-15,43,97*,90*,104*,Jurkat NFkB conf=67*
CC(C)C(=O)Nc1ccc2nn(-c3ccccc3)nc2c1,17,-20,-46,8,-357,-255,-329,Jurkat NFkB conf=-166
Cc1ccc(-c2cc3c(N=O)c4ccccc4c-3n[nH]2)cc1,59*,-11,84*,6,58*,67*,-32,Jurkat NFkB conf=72*;VP16 Luc counter=37*;NR2F2 inh conf=86*
Fc1ccc(NC(=S)N2CCCN(c3ccc(C(F)(F)F)cn3)CC2)c(F)c1,14,-12,64*,-12,54*,66*,8,Jurkat NFkB conf=19;VP16 Luc counter=5;NR2F2 inh conf=63*
COc1ccc(-c2cn3c4c(sc3n2)CCCC4)cc1,-123,-22,-38,.,-292,-191,-346,Jurkat NFkB conf=-130
Fc1ccc(-c2csc(Nc3ccccn3)n2)cc1,1,-10,-24,.,-264,-169,-216,Jurkat NFkB conf=-74
S=C(c1ccc(-c2cccc(Cl)c2)o1)N1CCCCC1,-113,-19,-39,-1,-178,-166,.,Jurkat NFkB conf=-90
Cc1cc(C2=NNC(=NC3CC3)SC2)c(C)n1-c1ccccc1F,93*,-28,97*,-15,39*,79*,48*,Jurkat NFkB conf=74*;VP16 Luc counter=94*;NR2F2 inh conf=108*
CCOC(=O)CSc1nc2cc3c(cc2cc1C#N)OCO3,-4,6,-46,16,-161,-200,.,Jurkat NFkB conf=-90
O=C(N1CCc2ccccc2C1)n1cc(C(O)(c2ccccc2)c2ccccc2)nn1,.,.,35,.,.,.,.,
O=S(=O)(C/C(=C/CO)S(=O)(=O)c1ccccc1)c1ccccc1,27,-13,76*,.,-74,72*,.,Jurkat NFkB conf=58*;VP16 Luc counter=38*;NR2F2 inh conf=58*
COc1ccc(N=Nc2ccc(CO)cc2)cc1,-49,-14,2,6,-324,-141,-241,
Brc1csc(/C=N/Nc2nc3ccccc3s2)c1,-25,-18,-46,.,-239,-140,.,
O=C(NNC(=O)c1ccccc1OCc1ccc(F)cc1)c1ccccc1O,24,39,-14,3,-31,17,.,
Cc1nc2c(-c3ccc(F)cc3)cnn2c(N)c1-c1ccccc1,41,-21,82*,.,-310,-36,-224,VP16 Luc counter=32*;NR2F2 inh conf=82*
O=C(Nc1ccc2c(c1)OCCO2)c1ccc(Cl)cc1Cl,-93,-19,-14,6,-272,-152,-211,Jurkat NFkB conf=-96
COc1cccc(C(=O)N/N=c2/oc3ccccc3cc2C(N)=O)c1,-26,34,-7,.,16,-8,.,
O=C(c1ccccc1)c1ccc(O)cc1O,-8,-9,0,0,2,-8,.,
